# Laboratory results taken from PubChem BioAssay (Tox21).
# Values joined by “and” are separate entries in the source; they are usually repeats but may differ in a detail not shown here. Equal entries are not always repeated. Results filed as inconclusive are left out. Where a call stands in place of a potency, no number is given. Active and inactive are the calls of the source. Calls follow the shape of the dose curve; as a rule, active = well fitted cell-killing curve with a large enough effect in the repeat runs; inconclusive = weak or mixed curves; inactive = flat fitted curve, though single readings scatter.
# Assay: qHTS RealTime-Glo MT Cell Viability Assay in HepG2 cells - 24 hour (AID 1224867); also: nearly all actives have a fitted effect of over 50% in size
# Conditions: RealTime-Glo luminescence; series mostly up to 76.8 µM
# Text: U.S. Tox21 Program National Center for Advancing Translational Sciences [NCATS] NIH Chemical Genomics Center [NCGC] U.S. Environmental Protection Agency [EPA] National Institutes of Environmental Health Sciences [NIEHS] National Toxicology Program [NTP] U.S. Food and Drug Administration [FDA] Tox21 Assay Overview: Measure of cell viability is critical in the cell-base assay. Analysis of cell viability is necessary for the characterization of cell responses to cytotoxic drugs and environmental stress. A RealTime-Glo MT Cell Viability Assay to monitor cell viability in real time of continues cell culture during 40 hours of compound treatment was used to screen Tox21 10K library compounds in HepG2 cells. The RealTime-Glo MT Cell Viability Assay is a nonlytic, homogeneous, bioluminescent method to measure cell viability in real time using a simple, plate-based method. The assay involves adding NanoLuc luciferase and a cell-permeant prosubstrate to cells in culture. Viable cells reduce the proprietary prosubstrate to generate a substrate for NanoLuc luciferase. This substrate diffuses from cells into the surrounding culture medium, where it is rapidly used by the NanoLuc Enzyme to produce a luminescent signal. The signal correlates with the number of viable cells, making the assay well suited for cytotoxicity studies.
# Tox21 Assay Protocol Summary: The mixture of HepG2 cell suspension and reagents were dispensed at 600cells/6 ul/well in 1536-well tissue culture treated black solid bottom plates using a Multidrop dispenser. After the assay plates were incubated at a 37 C/5% CO2 incubator for 5 hours, 23 nL of compounds dissolved in DMSO, positive and negative controls was transferred to the assay plate by a pintool work station. The plates were incubated at 37 C for 40 hours. The luminescence intensity were measured at 0h, 8h, 16h, 24h, 32h and 40h time points using ViewLux plate reader during compound treatment.
# Potency is read from the fitted curve at half-maximal effect.
row,SMILES,Potency
1,CCCCOCCOCCOCCO,inactive
2,Nc1ncnc2nc[nH]c12,inactive
3,Cc1cccc([N+](=O)[O-])c1C,inactive
4,COc1ccccc1/C=C/C=O,inactive
5,Nc1ccc(Nc2ccccc2)cc1,inactive
6,Nc1ccccc1N,inactive
7,CC(C)=CCC/C(C)=C\CO,inactive
8,O=C=Nc1ccc(Cc2ccc(N=C=O)cc2)cc1,inactive
9,CCC(C)CO (stereo not given),inactive
10,S=C(NC1CCCCC1)NC1CCCCC1,inactive
11,CCCCC(CC)COC(=O)c1ccc(N(C)C)cc1 (stereo not given),inactive
12,CN1C(C(=O)Nc2ccccn2)=C(O)c2ccccc2S1(=O)=O,inactive
13,O=C(/C=C/C=C/c1ccc2c(c1)OCO2)N1CCCCC1,inactive
14,Cc1c(OCC(F)(F)F)ccnc1CS(=O)c1nc2ccccc2[nH]1 (stereo not given),inactive
15,Brc1cc(Oc2cc(Br)c(Br)c(Br)c2Br)c(Br)c(Br)c1Br,inactive
16,CC(C)CC(C)(O)C#CC(C)(O)CC(C)C (stereo not given),inactive
17,CC(C)(C)NC(=O)[C@H]1CC[C@H]2[C@@H]3CC[C@H]4NC(=O)C=C[C@]4(C)[C@H]3CC[C@]12C,inactive
18,O=C(c1ccccc1)c1ccc(O)cc1O,inactive
19,OC[C@H]1O[C@@H]2O[C@H]3[C@H](O)[C@@H](O)[C@@H](O[C@H]4[C@H](O)[C@@H](O)[C@@H](O[C@H]5[C@H](O)[C@@H](O)[C@@H](O[C@H]6[C@H](O)[C@@H](O)[C@@H](O[C@H]7[C@H](O)[C@@H](O)[C@@H](O[C@H]8[C@H](O)[C@@H](O)[C@@H](O[C@H]1[C@H](O)[C@H]2O)O[C@@H]8CO)O[C@@H]7CO)O[C@@H]6CO)O[C@@H]5CO)O[C@@H]4CO)O[C@@H]3CO,inactive
20,C/C=C/C(=O)O,inactive

row,SMILES,Potency
1,COC(C)COC(C)COC(C)CO (stereo not given),inactive
2,C=CC(C)(CCC=C(C)C)OC(C)=O (stereo not given),inactive
3,Nc1ccc(Cl)cc1Cl,inactive
4,c1ccncc1,inactive
5,CC(=O)CC/C=C(\C)CCC=C(C)C,inactive
6,OC(CCl)CCl,inactive
7,Cc1cccc(N(C)C(=S)Oc2ccc3ccccc3c2)c1,inactive
8,CN(C)CCN(Cc1cccs1)c1ccccn1,inactive
9,c1cc(-c2ccncc2)ccn1,inactive
10,O=CCCCC=O,inactive
11,CCCCCCCCCC(=O)OC,inactive
12,c1ccc2sc(SSN3CCOCC3)nc2c1,54.9 µM (active)
13,O=P(O)(O)O,inactive
14,CC(C)Oc1ccc2c(=O)c(-c3ccccc3)coc2c1,inactive
15,c1ccc2c(c1)c1cccc3ccc4cccc2c4c31,inactive
16,Cc1cc2nc3c(=O)[nH]c(=O)nc-3n(C[C@H](O)[C@H](O)[C@H](O)CO)c2cc1C,inactive
17,O=S(=O)(O)c1ccc(O)cc1,inactive
18,COC(=O)C1=C(C)NC(C)=C(C(=O)OCCN(C)Cc2ccccc2)C1c1cccc([N+](=O)[O-])c1 (stereo not given),24.4 µM (active) and 10.7 µM (active)
19,O=C1OC2(c3cc(Br)c(O)c(Br)c3Oc3c2cc(Br)c(O)c3Br)c2c(Cl)c(Cl)c(Cl)c(Cl)c21,inactive
20,O=C(Nc1ccc([N+](=O)[O-])cc1Cl)c1cc(Cl)ccc1O,inactive
